About 83,000 compounds went through this panel and 20% of them were active in at least one assay; those are over-represented in the sample as a whole.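 Assay: single dose, 48 h. Readout: percent growth (0 = no net growth; negative = cell death). Active: <10.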 The source made the active and inactive calls.

This experiment concerns SN12C renal. The experiment can be described thus: NCI-60 one-dose screen, 48 h (100 = growth as untreated, 0 = no growth, -100 = all killed). The conditions noted are these: 10 µM unless noted.
`CC(=O)OC[C@H]1OC(Sc2sc(C(=O)c3ccc(C)cc3)c(N)c2-c2nc3ccccc3s2)[C@H](OC(C)=O)[C@@H](OC(C)=O)[C@@H]1OC(C)=O` (stereo partly drawn): the growth is 41.9% (inactive).

Turning to `COC1=C(C)C(=O)c2c(c(CCCl)c3n2CCC3O)C1=O` (stereo not drawn), the growth is 6.15% (active).

Turning to `Oc1ccc(C#CCOc2ccccc2)cc1CNCCN(Cc1ccccn1)Cc1ccccn1`, the growth is 13.9% (inactive).

On to `CCc1nnc(NC(=O)c2nnn(-c3ccccc3)c2-c2ccco2)s1`, for which the growth is 96.4% (inactive).

Turning to `CNc1nc2c(s1)C(c1cccc(F)c1)CC(=O)N2` (stereo not drawn), the growth is 95.2% (inactive).

For the molecule `CC(=O)O.CN1[CH-]N(Cc2ccc(C#N)cc2)c2ccccc21.[Ag+]`, the growth was 111% (inactive).

On to `O=C(Nc1ccc(F)cc1F)c1cc(F)ccc1O`, for which the growth is -3.45% (active).

For the molecule `CCc1ccc(Oc2c(-c3ccc(OCc4ccc(Cl)cc4)cc3O)nn(C)c2C(F)(F)F)cc1`, the growth was 4.95% (active).

For `CCC(=O)Nc1ccc(-c2nc(-c3cccc(OC)c3)c(-c3ccnc(Br)c3)[nH]2)cc1`, the growth is 68.3% (inactive).

With `CC/C=C\C[C@@H](O)C/C=C1/C(=O)C=C[C@H]1C/C=C\CCCC(=O)OC`, the growth is -29.5% (active).

For the molecule `CC(=O)CC(c1ccccc1)c1c(C)[nH]c2ccccc12` (stereo not drawn), the growth is 94% (inactive).

As for `Cc1nc2cnc(N)c(C#Cc3cncc(C(=O)Nc4ccc(CN5CCN(C)CC5)c(C(F)(F)F)c4)c3)c2nc1C`, the growth was 9.49% (active).

On to `COc1ccc(-c2nc(NCCO)[nH]c(=O)c2C#N)cc1`, for which the growth is 95.9% (inactive).

As to `COc1ccn2c(C(C)=O)cc(C(=O)c3ccc4c(c3)Sc3ccccc3N4)c2c1`, the growth was 25.3% (inactive).

Consider `COC(=O)C(Cc1ccccc1)NC(=O)NC(=O)NC(=O)CI` (stereo not drawn), for which the growth is 17.2% (inactive).

As to `O=C1CCC(C(=O)NCCNCCNC(=O)C2CCC(=O)N2)N1` (stereo not drawn), the growth was 96.9% (inactive).

Consider `C(=N/Nc1ncnc2nc[nH]c12)/c1ccccn1`, for which the growth is 36.6% (inactive).

For the molecule `CCCCCCCCCCCCCCCCCCOc1ccc(CC(=O)OCC[N+](C)(C)C)cc1`, the growth is 94.1% (inactive).

In the case of `COc1ccc([C@H]2c3cc(OC)c(OC)cc3C=C(C=O)C2CO)cc1OC` (stereo partly drawn), the growth is 68% (inactive).

Turning to `Cc1nn(-c2ccccc2)c(-n2ccnc2)c1/C=N/Nc1nc(-c2ccc(Cl)c(Cl)c2)cs1`, the growth was 31.3% (inactive).

For `Cc1ccc2c(n1)C(=O)C(Cl)=C(Nc1ccccc1C(C)C)C2=O`, the growth is 23.7% (inactive).

Take `Cc1cccc2c3c(sc12)C(c1ccc(Cl)cc1)C(C#N)=C(/N=C/c1ccc(Cl)cc1)O3` (stereo not drawn): the growth is 27.3% (inactive).

`Cc1ccc2c(-c3cc(-c4ccccc4)nc(N)c3C#N)cc(=O)oc2c1`: the growth was 91.2% (inactive).

`Cc1ncc(C(=O)Nc2ccc(CN3CCN(C)CC3)c(C(F)(F)F)c2)cc1C#Cc1ccc(N)nc1`: the growth was 2.89% (active).

For `COc1ccc(CN2c3ccccc3Sc3ccccc32)c(F)c1`, the growth is 47.1% (inactive).

Consider `COc1ccc(-c2ncnc3c2ncn3CC#CCCl)cc1`, for which the growth was 46.3% (inactive).

With `COc1ccc(C(=O)C[C@]2(O)C(=O)Nc3c(Cl)ccc(Cl)c32)cc1`, the growth was 39.8% (inactive).

With `c1ccc2c(-c3nc(-c4c[nH]c5ccncc45)cs3)c[nH]c2c1`, the growth was 68.9% (inactive).

For the molecule `C=CCNc1ccc2c3c(cccc13)C(=O)N(N1C(=O)c3cccc4cccc(c34)C1=O)C2=O`, the growth is 101% (inactive).

With `N#Cc1c(-c2ccccc2)nc(SCC(=O)Nc2nc(-c3ccc(Cl)cc3)cs2)[nH]c1=O`, the growth is 104% (inactive).

On to `COc1cc(C(=O)/C=C/c2c(Cl)nc3sccn23)cc(OC)c1OC`, for which the growth is 66.3% (inactive).

As to `COc1ccc(-c2cc(-c3ccc(Cl)cc3)c(C#N)c(=O)n2CCCCCC(=O)Nc2ccccc2N)cc1`, the growth is 41.9% (inactive).

With `COc1cccc(/C=C2\C=C(c3ccccc3)N(Cc3ccccc3)C2=O)c1`, the growth was 43.6% (inactive).

Turning to `CCOC(=O)c1cn2ncnc(Oc3ccc(NC(=O)NCCN(C)C)c(Cl)c3)c2c1C`, the growth is 63.9% (inactive).

As for `COc1ccc(N2C(=O)C(Oc3ccccc3)C2c2ccc(C)cc2)cc1` (stereo not drawn), the growth was 104% (inactive).

On to `O=[N+]([O-])c1ccc(Cl)c(-c2cc(CCCCO)on2)c1`, for which the growth was 94.5% (inactive).

As for `COc1cccc2nc3n(c12)C(c1c(F)cccc1F)SC3` (stereo not drawn), the growth is 100% (inactive).

As for `Cc1ccc(S(=O)(=O)N/N=C/C2(c3ccccc3)CC2)cc1`, the growth was 98.7% (inactive).

(Values after PubChem BioAssay (NCI).)
